Assay outcomes (PubChem)
FBA Mtb inh: Mtb FBA enzyme inhibitors, primary screen, biochemical, fluorescence, strain H37Rv. Fructose-bisphosphate aldolase (Mycobacterium tuberculosis (strain ATCC 25618 / H37Rv)), …. purified M. tuberculosis FBA, fluorescence read-out. inhibition, % at 1 µM. actives 2.3% (n = 360,000). AID 588726, 2011; in the data active means inhibition above about 27%
Target sequence (P9WQA3 whole entry, looked up): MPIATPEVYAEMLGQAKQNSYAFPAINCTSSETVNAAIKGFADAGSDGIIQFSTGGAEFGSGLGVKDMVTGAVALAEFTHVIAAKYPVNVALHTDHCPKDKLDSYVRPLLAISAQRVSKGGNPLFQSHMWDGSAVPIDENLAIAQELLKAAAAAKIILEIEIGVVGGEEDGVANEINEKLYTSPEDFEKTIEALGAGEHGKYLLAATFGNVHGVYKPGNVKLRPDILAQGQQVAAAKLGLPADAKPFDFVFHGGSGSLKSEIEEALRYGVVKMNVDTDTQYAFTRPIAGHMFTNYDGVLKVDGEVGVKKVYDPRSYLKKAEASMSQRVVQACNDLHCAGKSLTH
Mtb BioA inh: M. tuberculosis BioA enzyme inhibitors, primary screen, biochemical, plate reader, single point, HTS. actives 0.096% (n = 360,000). AID 602481, 2012. 7,8-diaminopelargonic acid synthase BioA (Mycobacterium tuberculosis). purified M. tuberculosis BioA enzyme. inhibition, % at 9.99 µM; in the data active means inhibition above about 40%
FadD28 FP inh: inhibitors of FadD28 bisubstrate probe binding, primary screen, biochemical, fluorescence polarization, single point. Mycobacterium tuberculosis FadD28 fatty-acid-AMP ligase. inhibition, % at 12.5 µM. actives 0.22% (n = 360,000). AID 588549, 2011; in the data active means inhibition above about 8.5%, passing the limit was not always enough
Mtb hypoxia inh: PubChem AID 1159583; M. tuberculosis hypoxia-regulated fluorescent reporter, fluorescence; fluorescence inhibition, % (concentration not given with the values); actives 0.1% (n = 300,000); in the data active means fluorescence inhibition mostly above about 23%, no sharp cut-off; inactive means mostly below about 17%
GDH-TPI counter: GDH-TPI coupling enzyme inhibitors, primary screen, artefact control for M. tuberculosis FBA inhibitor project, biochemical, absorbance, full deck; AID 588335, 2011; actives 1.2% (n = 360,000); inhibition, % at 4.8 µM; GDH-TPI coupled enzyme counterscreen, NADH absorbance; in the data active means inhibition above about 30%
Hits are given with their value. This is a sample that favours compounds with a hit; in the whole collection about 2.9% have one here.

How did COc1ccc(/C=N/NC2=NS(=O)(=O)c3ccccc32)cc1 do in these assays?
FBA Mtb inh: inactive; Mtb BioA inh: inactive; FadD28 FP inh: inactive; GDH-TPI counter: 44

Results for COc1cc(-c2nnc(-c3cccs3)o2)cc(OC)c1OC ?
FBA Mtb inh: inactive; Mtb BioA inh: inactive; FadD28 FP inh: inactive; GDH-TPI counter: inactive

Results for Cc1cc(=O)oc2cc(OC(=O)c3cncc(Br)c3)ccc12 ?
FBA Mtb inh: active; FadD28 FP inh: inactive; Mtb hypoxia inh: inactive; GDH-TPI counter: inactive

How did Cc1ccc2oc(-c3cccc(NC(=O)c4ccccn4)c3)nc2c1 do in these assays?
FBA Mtb inh: inactive; Mtb BioA inh: inactive; FadD28 FP inh: inactive; GDH-TPI counter: inactive

Results for COc1cccc(C=Nn2c(COc3ccccc3)n[nH]c2=S)c1 ?
Mtb hypoxia inh: inactive

Results for CN1c2ccccc2-c2nc3ccccc3n2C1c1cccs1 (stereo not given) ?
FBA Mtb inh: active; Mtb BioA inh: inactive; FadD28 FP inh: inactive; Mtb hypoxia inh: inactive; GDH-TPI counter: inactive

Results for COc1ccc(C=CC(=O)c2ccc(OC)cc2O)cc1 ?
Mtb hypoxia inh: inactive

How did Cc1cc2oc3cc(NCCC4CCCN4C)ccc3c(=O)c2cc1C (stereo not given) do in these assays?
FBA Mtb inh: active; Mtb BioA inh: inactive; FadD28 FP inh: inactive; Mtb hypoxia inh: inactive; GDH-TPI counter: inactive

How did C=CCOC(=O)COc1ccc2c(C)c(CC)c(=O)oc2c1 do in these assays?
FBA Mtb inh: 64.2; Mtb BioA inh: inactive; FadD28 FP inh: inactive; Mtb hypoxia inh: inactive; GDH-TPI counter: inactive

Results for CC1(C)CC(=O)/C(=N/Nc2ccc(Cl)cc2)CO1 ?
FBA Mtb inh: inactive; Mtb BioA inh: inactive; FadD28 FP inh: inactive; GDH-TPI counter: 31

What do the screens show for `CO[C@H]1CN(C)C(=O)c2cc(NC(C)=O)ccc2OC[C@H](C)N(Cc2ccncc2)C[C@H]1C`?
Mtb BioA inh: inactive

Results for C=CCN(c1ccccc1)S(=O)(=O)c1cccc(C(=O)OCC(=O)NCCOC)c1 ?
FBA Mtb inh: inactive; FadD28 FP inh: inactive; Mtb hypoxia inh: inactive; GDH-TPI counter: inactive

Results for CCCC#Cc1ccc2c(c1)O[C@@H](CN(C)Cc1ccc3c(c1)OCO3)[C@H](C)CN([C@H](C)CO)S2(=O)=O ?
Mtb BioA inh: inactive

What do the screens show for `CCCc1[nH]n(-c2ccc([N+](=O)[O-])cc2)c(=O)c1C=NCCCn1ccnc1`?
FBA Mtb inh: inactive; Mtb BioA inh: inactive; FadD28 FP inh: inactive; Mtb hypoxia inh: inactive; GDH-TPI counter: 32

What do the screens show for `CCNC(=O)Nc1ccc2c(c1)c(=O)n(C)n2CC=C(C)C`?
FBA Mtb inh: 173; Mtb BioA inh: inactive; FadD28 FP inh: inactive; GDH-TPI counter: inactive

How did O=C(c1ccco1)N1CCN(C(=O)c2cc(-c3ccccc3)nc3ccccc23)CC1 do in these assays?
FBA Mtb inh: inactive; Mtb BioA inh: inactive; FadD28 FP inh: inactive; Mtb hypoxia inh: inactive; GDH-TPI counter: inactive

How did NC(=S)N=Nc1c(O)[nH]c2c(Cl)cc(Cl)cc12 do in these assays?
FBA Mtb inh: inactive; Mtb BioA inh: inactive; FadD28 FP inh: inactive; Mtb hypoxia inh: inactive; GDH-TPI counter: 37

How did COc1ccc(C=NNC2=NS(=O)(=O)c3ccccc32)cc1OC(C)=O do in these assays?
Mtb hypoxia inh: inactive

What do the screens show for `CCS(=O)(=O)NCC[C@@H]1CC[C@@H](NC(=O)Nc2ccccc2)[C@H](CO)O1`?
Mtb BioA inh: inactive

What do the screens show for `NC(=S)N/N=C/c1cccc(/C=N/NC(N)=S)c1`?
FBA Mtb inh: inactive; FadD28 FP inh: inactive; GDH-TPI counter: 37

How did C[C@H](CO)N1C[C@H](C)[C@@H](CN(C)C(=O)Nc2ccc3c(c2)OCO3)Oc2ccc(NC(=O)Cc3cn(C)c4ccccc34)cc2CC1=O do in these assays?
Mtb BioA inh: inactive

Results for Cc1ccccc1NC(=O)c1cc2c(=O)n3cccc(C)c3nc2s1 ?
FBA Mtb inh: inactive; Mtb BioA inh: inactive; FadD28 FP inh: inactive; Mtb hypoxia inh: inactive; GDH-TPI counter: inactive

How did NC1=NC(=Nc2cccc(S(N)(=O)=O)c2)c2ccccc21 do in these assays?
FBA Mtb inh: inactive; Mtb BioA inh: inactive; FadD28 FP inh: inactive; Mtb hypoxia inh: inactive; GDH-TPI counter: inactive

How did COc1cc(OC)c(OC)cc1C=NNC(=O)CCc1c(C)n[nH]c1C do in these assays?
Mtb hypoxia inh: inactive

Results for COc1ccccc1Nc1nc(NCCCN(C)C)nc(N)c1[N+](=O)[O-] ?
FBA Mtb inh: inactive; Mtb BioA inh: inactive; FadD28 FP inh: inactive; Mtb hypoxia inh: inactive; GDH-TPI counter: 38.2

Results for COc1ccccc1C(=O)NN=C(C)c1cccnc1 ?
Mtb hypoxia inh: inactive

What do the screens show for `CCOC(=O)c1ccc(Oc2c(C)oc3c(CN4CCN(C)CC4)c(O)ccc3c2=O)cc1`?
FBA Mtb inh: 157; Mtb BioA inh: inactive; FadD28 FP inh: inactive; Mtb hypoxia inh: inactive; GDH-TPI counter: inactive

What do the screens show for `CC1(C)SC(=S)N(/N=C/c2ccccc2)C1N(O)C(=O)Nc1ccc([N+](=O)[O-])cc1` (stereo not given)?
FBA Mtb inh: inactive; Mtb BioA inh: inactive; FadD28 FP inh: inactive; GDH-TPI counter: 42

How did CCC1CCC(C(=O)NNC(=O)c2cc(-c3ccco3)[nH]n2)CC1 (stereo not given) do in these assays?
FBA Mtb inh: inactive; FadD28 FP inh: 11.4; GDH-TPI counter: inactive

Results for CCCNC(=O)N[C@H]1CC[C@H](CC(=O)NC2CCC2)O[C@H]1CO ?
Mtb BioA inh: inactive

Results for CC(=NNC(=O)c1ccccc1C)c1cccnc1 ?
Mtb hypoxia inh: inactive

How did CCOc1ccc(NC(=O)CN2CCN(CC(=O)Nc3cccc(F)c3)CC2)cc1 do in these assays?
FBA Mtb inh: 153; Mtb BioA inh: inactive; FadD28 FP inh: inactive; GDH-TPI counter: inactive

Results for CC1(C)Cc2c(C#N)c(N3CCN(C(=O)c4ccccc4)CC3)nc(Cc3ccccc3)c2CO1 ?
FBA Mtb inh: inactive; Mtb BioA inh: inactive; FadD28 FP inh: inactive; GDH-TPI counter: inactive

What do the screens show for `O=C(Cc1ccc([N+](=O)[O-])cc1)c1ccc(O)cc1O`?
FBA Mtb inh: inactive; Mtb BioA inh: inactive; FadD28 FP inh: inactive; Mtb hypoxia inh: inactive; GDH-TPI counter: 51

How did CCCCC(CC)COCCCN=Cc1c(O)[nH]c(=S)[nH]c1=O (stereo not given) do in these assays?
FBA Mtb inh: inactive; Mtb BioA inh: inactive; FadD28 FP inh: inactive; Mtb hypoxia inh: inactive; GDH-TPI counter: 39.1

What do the screens show for `O=C(CC(=O)NN=Cc1c(F)cccc1Cl)NCCc1ccccc1`?
Mtb hypoxia inh: inactive

What do the screens show for `COCCn1c(-c2ccco2)nc2nc3ccccc3nc21`?
FBA Mtb inh: active; Mtb BioA inh: inactive; FadD28 FP inh: inactive; Mtb hypoxia inh: inactive; GDH-TPI counter: 37

Results for CC(=NNc1cc(N2CCOCC2)nc(C)n1)c1cccc([N+](=O)[O-])c1 ?
Mtb hypoxia inh: inactive

What do the screens show for `Cc1ccc(C(=O)Cc2ccccc2)c(O)c1`?
FBA Mtb inh: inactive; Mtb BioA inh: inactive; FadD28 FP inh: inactive; Mtb hypoxia inh: inactive; GDH-TPI counter: inactive

What do the screens show for `O=S(=O)(NN=C/C=C/c1ccccc1)c1ccccc1`?
Mtb hypoxia inh: inactive

Results for CC(=O)c1ccc(N2CCN(C(=O)c3ccc4[nH]c(C)c(C)c4c3)CC2)cc1 ?
FBA Mtb inh: inactive; Mtb BioA inh: inactive; FadD28 FP inh: inactive; Mtb hypoxia inh: inactive; GDH-TPI counter: 35

Results for COc1cccc(C(=O)Nc2ccc3c(c2)C(=O)N(C)C[C@@H](OC)[C@@H](C)CN(C(=O)C2CCCC2)[C@@H](C)CO3)c1 ?
Mtb BioA inh: inactive
